TTR transcr act: TTR transcription activators in neuroblastoma reporter cells, primary screen, cell-based, luminescence, SH-SY5Y, TTR promoter Gaussia luciferase; activation, % at 16.7 µM; 100% = recombinant luciferase protein wells; 92,000 tested, 1.3% active;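 active means activation above the mean of all tested compounds plus 3 SD, cut at about 9.5% in these data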;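 further: cells exposed to compounds for one day before reading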
A number is an active result; . = inactive. Many of the other results were omitted from the sample, so hits are more common in it than they were.

SMILES	TTR transcr act
C[C@H]1CN([C@@H](C)CO)C(=O)Cc2cc(NS(C)(=O)=O)ccc2O[C@@H]1CN(C)Cc1ccc(Cl)c(Cl)c1	13.3
Cc1cccc(C)c1NC(=O)c1ccc(OCc2c(C)noc2C)cc1	.
CN(CCOc1ccc(-c2ccn(S(=O)(=O)c3c(Cl)cccc3Cl)n2)cc1)c1ccccn1	15.3
CCOc1ccc(NC(=O)C2CCCN(C(=O)NCc3ccccc3)C2)cc1 (stereo not given)	11.4
CC(C)Nc1nc(Nc2ccc(C(N)=O)cc2)c2sccc2n1	.
C[C@H]1CN=C(N(C)C)N1CCC1CCCC1	.
N#Cc1ccc(NC(=O)NN2CCCCCC2)cc1	.
Cc1ccc(C2=CSC3=NS(=O)(=O)CCN23)cc1	.
COc1cccc(C2CC(=O)Nc3cc(OC)c(OC)c(OC)c32)c1OC (stereo not given)	15.6
CC(C)C[C@@H](COc1ccccc1)N1CCN(C)CCC1=O	.
O=C(Nc1nc2ncccn2c1-c1ccc(F)cc1)c1ccccc1	.
O=C1CCC[C@H]2CC3(CC[C@]24CCCN14)OCCO3	.
CCCCNc1c(CC(C)C)nc2nc(C)cc(C)n12	.
Nc1ccn([C@@H]2O[C@H](CNCc3ccc(-c4cc(C(F)(F)F)ccc4Cl)o3)[C@@H](O)[C@H]2O)c(=O)n1	.
Cc1ccc(N=C2SC(C(=O)Nc3ccc(OC(F)(F)F)cc3)C(N)=C2C(=O)Nc2c(C)cc(C)cc2C)cc1 (stereo not given)	9.8
O=C(NC(=S)N1CCOCC1)C12CCC3CC(CC(C3)C1)C2	.
CCOC(=O)c1cnc2cc(F)c(F)cc2c1N1CCN(C)CC1	.
O=S(=O)(N[C@@H]1CCCC[C@@H]1N1CCOCC1)c1ccc(Cl)cc1	.
O=C(CCN1CCOCC1)NCc1ccccc1	.
CC(=O)c1ccc(NC(=O)Cn2nc(C)cc2C)cc1	10.2
CCOCCCNCC(=O)Nc1ccccc1N1CCOCC1	20.7
CNC[C@H]1Oc2ccc(NC(=O)Cc3cn(C)c4ccccc34)cc2CC(=O)N([C@@H](C)CO)C[C@H]1C	14.9
CCN1CCCCC(NC(=O)Cc2ccccc2)C1=O (stereo not given)	.
CCC[C@H]1[C@@H](NC(=O)c2ccc(Cl)c(C(F)(F)F)c2)CC[C@@]23CCCN2C(=O)CCC[C@@H]13	.
CCCCOc1ccc(C(=O)n2ccc3ccc(-c4ccc5ccn(Cc6cccc(C(=O)OC)c6)c5c4)cc32)cc1	.
SMILES	TTR transcr act
COc1cc(NC(=O)c2ccc3c(c2)OCO3)ccc1NC(=O)C(C)C	21.2
CCn1c(Cc2ccccc2)n[nH]c1=S	.
C[C@H]1[C@H](NC(=O)c2ccc(Cl)c(C(F)(F)F)c2)CC[C@@]23CCCN2C(=O)CCC[C@@H]13	.
COc1cc2ccccc2cc1C(=O)NC1CCCC1	.
COC(=O)[C@]12C[C@H](CC(=O)N3CCSCC3)C(=O)N(CCc3ccc(OC)c(OC)c3)C1=C[C@H](COCc1ccccc1)O[C@@H]2C	.
O=C(CN1CCCCCC1)Nc1nc2ccccc2s1	.
COc1ccc(S(=O)(=O)N(C)C[C@H]2Oc3ccc(NC(=O)C4CC4)cc3C(=O)N([C@H](C)CO)C[C@@H]2C)cc1	11.7
Cc1cc(=O)oc2cc(OCCSc3nnc(-c4ccccc4)o3)ccc12	.
CCC(c1nnc(SCC(=O)Nc2nnc(-c3ccccc3)o2)n1Cc1ccccc1)N(C)C (stereo not given)	28.3
CC(C(=O)Nc1ccc(C#N)cc1)N(C)Cc1cccs1 (stereo not given)	.
CCCCSc1nc(O)c(Cc2ccccc2)c(=O)[nH]1	.
CCOc1ccc(/C=N/n2nnnc2N)cc1OCC	.
COc1cc(/C=C2/C(=N)N3OC(C)=CC3=NC2=O)ccc1OCCOc1ccc(C)cc1	.
Cc1csc(NC(=O)CCc2c(C)nc3cc(-c4ccc(Cl)cc4)nn3c2C)n1	.
CCCCOCCCNC(=O)C[C@@H]1C(=O)N(CCc2ccc(Cl)cc2)C2=CCCC[C@]21C(=O)OCC	.
CC(C)(O)c1cc2ccc(C#Cc3ccsc3)cc2c(=O)o1	.
Cc1ccc(C(C)NC(=O)C2CCCC2)cc1C (stereo not given)	.
CCCNC(=O)c1ccc(SC)cc1OC	.
CN=C1N(C)C[C@@H]2[C@@H]3C(=O)N(C)C(=O)[C@@H]3[C@](C)(C(=O)OC)N12	.
CSc1nc2ccc(NC(=O)c3ccccn3)cc2s1	.
CCOC(=O)c1cc(OCC)c2c(ccc3ccccc32)n1	.
Cc1ccccc1-c1nc(-c2cccnc2)no1	.
Cc1cc(C)cc(NC(=O)OC2CC3CC2[C@H]2CCCCN2[C@H]3C)c1 (stereo not given in full)	.
CC(C)Cn1c(-c2ccccc2)nc(=S)c2c1CCCC2	.
Cc1ccc(NC(=O)CSc2nnc(NC(=O)c3ccco3)s2)cc1	.
SMILES	TTR transcr act
O=C(Nc1ccc([N+](=O)[O-])cc1)NN1CCCCCC1	.
Cc1ccnc(NS(=O)(=O)c2ccc(NC(=O)C3CC3)cc2)n1	.
COc1ccc(NC(=O)C(NC(=O)CNC(C)=O)c2ccc(C)cc2)cc1 (stereo not given)	29.4
COc1ccc(-n2nc(C(=O)NCC(=O)NCCCN3CC(C)CC(C)C3)c3ccccc3c2=O)cc1 (stereo not given)	.
CCCCNC(=O)C1C(c2ccc(C(F)(F)F)cc2)=Nc2ccccc2N1C(=O)c1cccc2ccccc12 (stereo not given)	.
C/C(=N\NC(=O)C(N)=O)c1cccc([N+](=O)[O-])c1	.
O=C1CCCCC1Nc1ccc([N+](=O)[O-])cc1 (stereo not given)	12.4
COC(=O)[C@]12C[C@H](CC(=O)NCc3cccc4ccccc34)C(=O)N(CCc3ccc(OC)c(OC)c3)C1=C[C@H](C(C)C)O[C@@H]2C1CC1	.
Cc1csc(C(=O)NCC(=O)NNC(=O)c2cccc(Cl)c2)c1	.
O=C(NC1CCCCN(Cc2ccc(Cl)cc2)C1=O)c1cccc2nsnc12 (stereo not given)	.
C/C=C\C=C/C(=O)Nc1cccc(C2=NOC3(C2)C[C@H](C(N)=O)N(C(=O)c2ccc(OC)cc2)C3)c1 (stereo not given in full)	16.0
CCOC(=O)C1CCN(C(=O)c2ccccc2)C(CC)C1=O (stereo not given)	.
COCCCN1C(=O)C(CC(=O)NCc2ccco2)CC(C(=O)N(C(C)C)C(C)C)=C1C (stereo not given)	.
CCCn1ncc(/C=N/O)c1C	.
CC(C)(C)c1nc2c(s1)CCc1onc(-c3ccc(Cl)cc3)c1-2	.

Screens deposited in PubChem by The Scripps Research Institute Molecular Screening Center.
